Values joined by “and” are separate entries in the source; they are usually repeats but may differ in a detail not shown here. Identical values can stand only once. Among all 370,000 compounds or so, about 4,700 (1.3%) were called active.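 The calls were made as follows: active = inhibition above the plate cutoff, the mean of all test compounds on that plate plus 3 SD (cut at about 35% in these data); inactive = the rest.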 The entries come from a sample that favours actives as a whole. Some compounds were tested as several samples or in several runs, with calls that do not always agree.

Among the data in PubChem BioAssay AID651821 (The Scripps Research Institute Molecular Screening Center, 2012) are inhibition values, retold here.

A short description of the test: small molecules binding CAG repeat RNA – biochemical, fluorescence, primary screen (AID 651821).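 Also: 0% = DMSO alone and 100% = 100 µM mitoxantrone as full dye displacement; higher means more dye released from RNA so lower well fluorescence.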 The conditions noted are these: r(CAG) RNA repeat, TO-PRO-1 dye displacement fluorescence; at 3 µM; stronger effect = higher value.
In general, inhibition refers to the relative decrease from the control value, in per cent. Regarding `Cc1cc(/C=C2/C(=N)N3C(=NC2=O)SN=C3S(C)(=O)=O)c(C)n1-c1ccccc1`, the inhibition was 58.3% (active).

On to `Cc1ccc(-c2nnc(SCC(=O)N/N=C/c3cccs3)n2-c2ccc(C)cc2)cc1`, for which the inhibition is 2.97% (inactive).

Consider `Cc1cccc(NC(=O)c2cc3c(C)nn(-c4ccccc4)c3s2)c1`, for which the inhibition is 11.1% (inactive).

In the case of `CCOC(=O)C1=CC[C@@H](c2ccccc2)N(S(=O)(=O)c2ccc(C)cc2)[C@H]1c1cccc(OC)c1`, the inhibition is 7.08% (inactive).

Take `CC1(C(=O)NS(=O)(=O)Cc2cccc(Cl)c2)CCN1C(=O)Cc1ccccc1` (stereo unspecified): the inhibition is 12.6% (inactive).

For the compound `CCOC(CNC(=O)C1CCN(S(=O)(=O)c2ccc3nc4c(c(C(=O)O)c3c2)CC(C)CC4)CC1)OCC` (stereo unspecified), the inhibition is 25.9% (inactive).

Consider `C[C@H]1CN([C@@H](C)CO)C(=O)CCCn2nncc2CO[C@@H]1CN(C)Cc1ccc(Oc2ccccc2)cc1`, for which the inhibition was 1.78% (inactive).

As to `C[C@H](O)[C@@H]1C(=O)N2CCc3c([nH]c4c(-c5ccc6c(c5)OCO6)cccc34)[C@@H]2C[C@@H]1N(C)C(=O)c1ccco1`, the inhibition was 5.15% (inactive).

Consider `Cc1ccc(S(=O)(=O)N(C)C)cc1NC(=O)/C=C/c1cccs1`, for which the inhibition is 0.22% (inactive).

Regarding `CCOC(=O)[C@]12CCCCC/C=C\1N(Cc1ccc(OC)cc1)C(=O)[C@H]2CC(=O)NCc1ccc(C)o1`, the inhibition is 3.94% (inactive).

For the compound `O=C(O)CC/C(=C\c1cc2c(cc1Br)OCO2)c1nc2ccccc2s1`, the inhibition is 38.8% (active).

On to `CCn1c(SCC(C)=O)nc2sc3c(c2c1=O)CCCC3`, for which the inhibition is 4.43% (inactive).

Turning to `Cc1ccc(C)c(CN2CCC(CNC(=O)C3CCCN(c4ncnc5c4nc4n5CCCCC4)C3)CC2)c1` (stereo unspecified), the inhibition was -1.34% (inactive).

With `COc1cccc(CC(=O)N2CCN(C(=O)C(=O)c3cccc(C(F)(F)F)c3)CC2)c1`, the inhibition is -1.34% (inactive).

On to `COc1cccc(N(C)C(=O)[C@@H](C)[C@@H](O)c2ccc3ccccc3c2)c1`, for which the inhibition was -1.62% (inactive).

`CCCCNC(=O)C[C@H]1C[C@@]2(C(=O)OC)C(=C[C@H](COCc3ccccc3)O[C@@H]2C)N(Cc2ccc(Cl)cc2Cl)C1=O`: the inhibition was 8.58% (inactive).

In the case of `COC(=O)Cc1cc(=O)n(-c2nc3ccccc3s2)[nH]1`, the inhibition is 60.6% (active).

As for `Cc1noc(C)c1C(=O)N1CCC1(C)C(=O)NS(=O)(=O)c1ccc(C#N)cc1` (stereo unspecified), the inhibition was 0.97% (inactive).

As to `Cc1cc(OC(C)C(=O)Nc2ccc(S(=O)(=O)Nc3onc(C)c3C)cc2)cc(C)c1Cl` (stereo unspecified), the inhibition is 75.6% (active).

Turning to `CCn1cc(C(=O)N2CCN(C3CCCCC3)CC2)c2cc(OC)c(OC)cc2c1=O`, the inhibition is -10.2% (inactive).

`C[C@@H]1ON(C)[C@H]2C[C@H]3c4cc(N5CCOCC5)ccc4CCN3C[C@@H]12`: the inhibition is 0.67% (inactive).

Turning to `Cc1ccc(S(=O)(=O)N[C@H](CO)C(C)C)cc1`, the inhibition is 2.22% (inactive).

On to `O=S1(=O)c2c(NCc3ccco3)cccc2Oc2ccccc2CN1Cc1cn(Cc2cccc(C(F)(F)F)c2)nn1`, for which the inhibition is 13.6% (inactive).

For the compound `Cn1c(=O)c2ccccc2n(CC(=O)Nc2ccc3c(c2)OCCO3)c1=O`, the inhibition was -1.32% (inactive).

Take `Nc1[nH]c(=S)nc2nc(-c3ccccc3)c(-c3ccccc3)nc12`: the inhibition is 41.4% (active).

Take `COc1cc(/C=C/C(=O)OCC(=O)NC(=O)NCc2ccccc2)ccc1OCC#N`: the inhibition is -3.56% (inactive).

With `CO/N=C(\C(=O)N[C@@H]1C(=O)N2C(C(=O)O)=C(COC(C)=O)CS[C@H]12)c1csc(N)n1` (stereo in doubt), the inhibition was 31% (inactive) and 22.6% (inactive) and 37.5% (active).

For the compound `Brc1ccc2nc(-c3ccccc3)c(Cc3ccccc3)n2c1`, the inhibition is 13.1% (inactive).

Turning to `C[C@@H]1CN([C@H](C)CO)C(=O)CCCn2cc(nn2)CO[C@H]1CN(C)C(=O)Nc1ccc(N2CCCCC2)cc1`, the inhibition is 9.11% (inactive).

`COc1cccc(CNC(=O)CNS(=O)(=O)c2ccc3nc(C)sc3c2)c1OC`: the inhibition was 0.91% (inactive).

On to `N#Cc1c(NC(=O)C2CCCO2)sc2c1CCCCC2` (stereo unspecified), for which the inhibition was -2.89% (inactive).

Regarding `O=C1CCC2(CCC(c3ccc(Cl)cc3)CC2)N1CCO` (stereo unspecified), the inhibition was 0.01% (inactive).

As for `CSc1nnc(NC(=O)c2nc(S(=O)(=O)Cc3ccc(C)cc3)ncc2Cl)s1`, the inhibition was 42.9% (active).

Take `CC(C)N1CCCCC(NC(=O)c2ccc3ccccc3c2)C1=O` (stereo unspecified): the inhibition is 2.21% (inactive).

Regarding `COC(=O)[C@]12C[C@H](CC(=O)N3CCOCC3)C(=O)N(Cc3ccc(Cl)cc3Cl)C1=C[C@H](C(C)C)O[C@@H]2C1CC1`, the inhibition was 4.69% (inactive).

Regarding `COc1ccc(OC)c(NC(=O)CSc2nc(N)c(-c3ccccc3)c(=O)[nH]2)c1`, the inhibition was 4.81% (inactive).

In the case of `O=C(CCc1ccccc1Cl)Nc1ccc(S(=O)(=O)Nc2nccs2)cc1`, the inhibition was 44% (active).

Consider `Cc1ccsc1-c1cc(C(=O)O)c2c(ccc3ccccc32)n1`, for which the inhibition was 9.82% (inactive).

In the case of `CC1CCCN(c2cccc3c2S(=O)(=O)N(Cc2ccc(F)cc2)[C@@H](C)[C@H](c2ccccc2)O3)C1` (stereo partly specified), the inhibition was 1.44% (inactive).

With `COc1ccc(/C=C(/NC(=O)c2ccccc2)C(=O)Nc2cccc(C(=O)O)c2)cc1`, the inhibition was 6.11% (inactive).

As to `OC(c1ccccc1)c1nc(/C=C/c2ccc(C(F)(F)F)cc2)cs1` (stereo unspecified), the inhibition is 3.22% (inactive).

On to `COC(=O)c1c(C)oc2ccc(N(C(=O)Oc3ccccc3)S(=O)(=O)c3ccccc3)cc12`, for which the inhibition was 5.17% (inactive).

Consider `CC1(C(=O)NS(=O)(=O)c2ccc3ccccc3c2)CCN1C(=O)C1(c2ccc(Cl)cc2)CCC1` (stereo unspecified), for which the inhibition was 68.5% (active).

On to `O=S1(=O)c2ccc(N3CCN(Cc4ccccc4F)CC3)cc2Oc2ccccc2CN1Cc1cn(Cc2ccc(Cl)cc2)nn1`, for which the inhibition was 12.5% (inactive).

For the compound `Cc1noc(NS(=O)(=O)c2ccc(NC(=O)C34CCC(CC3)C4)cc2)c1C`, the inhibition was 2.57% (inactive).

As for `CC(C)CSc1nnc(-c2cccnc2)n1Cc1ccccc1`, the inhibition is -1.04% (inactive).

Take `Cc1ccccc1Nc1nc(N)nc(COC(=O)CCC(=O)c2ccc(F)cc2)n1`: the inhibition is 0.17% (inactive).

As for `O=C(NCC1(N2CCCCC2)CCCCC1)c1cccc(S(=O)(=O)Nc2ccccc2Cl)c1`, the inhibition is 16.6% (inactive).

In the case of `Cc1ccccc1S(=O)(=O)NC(=O)C1(C)CCN1C(=O)Cc1ccc(Cl)cc1Cl` (stereo unspecified), the inhibition is 32.5% (inactive).

As for `COc1cccc(CNC(=O)[C@H]2CCCN2C(=O)[C@H]2CCCN2C(=O)C2CCCCC2)c1`, the inhibition was 1.57% (inactive).

In the case of `CCc1nnc(NS(=O)(=O)c2ccc(N=Cc3c(C)[nH]n(-c4ccc(C)cc4)c3=O)cc2)s1`, the inhibition was 56.7% (active).

For `Cc1cc(NS(=O)(=O)c2ccc(NC(=O)c3cccc(OC(F)F)c3)cc2)nc(C)n1`, the inhibition was 4.48% (inactive).

With `COC(=O)[C@]12C[C@H](CC(=O)NCCc3ccccc3OC)C(=O)N(Cc3ccco3)C1=C[C@H](C(C)C)O[C@@H]2C1CC1`, the inhibition is 3.46% (inactive).

Take `COc1ccc(-n2c(COc3ccc(C)cc3)nnc2SCC(=O)Nc2ccc(Oc3ccccc3)cc2)cc1`: the inhibition was 5.38% (inactive).

Regarding `CCN(CC)Cc1c(C(=O)OC)nnn1-c1nonc1N`, the inhibition is -2.7% (inactive).

With `COc1ccc(-n2c(SCC(=O)Nc3ccc4cn[nH]c4c3)nnc2-c2cccnc2)cc1`, the inhibition was 5.12% (inactive).

`COc1ccc(Cn2ccc3ccc(-c4ccc5ccn(Cc6ccccc6C)c5c4)cc32)cc1`: the inhibition is 15.1% (inactive).

Turning to `O=C(OC12CCCN(C1)/C(=C/c1cccnc1)C2)C1CCCC1` (stereo unspecified), the inhibition was -0.17% (inactive).

Take `O=c1oc2ccccc2cc1-c1csc(Nc2ccc(O)cc2)n1`: the inhibition was 38.9% (active).

Regarding `CCCCCCCCN1C(=O)[C@@H](CC(=O)NCc2ccc(C)o2)C[C@@]2(C(=O)OC)C1=C[C@H](C(C)(C)C)O[C@@H]2C`, the inhibition is 1.42% (inactive).

As to `O=C(c1cn(-c2ccccc2)nc1-c1cccnc1)N1CCN(S(=O)(=O)c2ccccc2F)CC1`, the inhibition was 3.83% (inactive).

Take `O=C1/C(=C/c2ccc(F)cc2)SC(=S)N1NS(=O)(=O)c1ccccc1`: the inhibition was 55.7% (active).

In the case of `COCCNC(=O)Nc1ccc2nc(-c3ccco3)c(-c3ccco3)nc2c1`, the inhibition was 69.7% (active).

On to `COc1cc(C(=O)Nn2c(CC(C)C)nc3ccccc3c2=O)cc(OC)c1OC`, for which the inhibition is -4.74% (inactive).

Turning to `COc1cc(NC(=O)c2ccccc2NS(=O)(=O)c2ccc(Cl)s2)cc(OC)c1`, the inhibition was 84.6% (active).

Consider `O=C(CSc1nnc(COc2ccccc2)n1Cc1ccco1)c1ccc2ccccc2c1`, for which the inhibition was 10.1% (inactive).

Turning to `Cc1ccc(-c2nnc(SCC(=O)Nc3ccc(Oc4ccccc4)cc3)n2Cc2ccco2)cc1`, the inhibition was 10.4% (inactive).

As to `CCOC(=O)CNC(=O)N(C)[C@H]1C[C@H]2c3[nH]c4c(-c5ccc6c(c5)OCO6)cccc4c3CCN2C(=O)[C@H]1[C@H](C)O`, the inhibition is 9.34% (inactive).

On to `Cc1ccc(NC(=O)CC2S/C(=N/N=C3\CCCc4ccccc43)NC2=O)cc1` (stereo unspecified), for which the inhibition is 42.2% (active).

As for `O=C(NNC(=S)NCCCN1CCOCC1)c1ccncc1`, the inhibition was -0.42% (inactive).

Take `CCn1c(SCC(=O)N/N=C/c2ccccc2OCC(=O)O)nnc1-c1ccc(C(C)(C)C)cc1`: the inhibition is 18.1% (inactive).

Turning to `COc1cc(NS(=O)(=O)c2ccc(N/C=C(\C=O)c3nc4cc(Cl)ccc4o3)cc2)nc(OC)n1`, the inhibition is 60.3% (active).

On to `CCOC(=O)c1csc(NC(=O)C2CCCN(S(=O)(=O)c3ccc(Cl)s3)C2)n1` (stereo unspecified), for which the inhibition is 3.09% (inactive).

`Cc1ccc(Cn2cc(CN3[C@@H](CC(C)C)COc4ccc(Cl)cc4S3(=O)=O)nn2)cc1`: the inhibition is 2.98% (inactive).

With `COc1ccc(C(=O)OCCN2CCN(C3CN(Cc4cn(Cc5ccccc5F)nn4)S(=O)(=O)C3)CC2)cc1OC` (stereo unspecified), the inhibition is 1.05% (inactive).

For `O=C(COc1ccccc1Cl)Nc1ccc(C(=O)c2ccc(C(=O)O)cc2)cc1`, the inhibition was 41.2% (active).

Turning to `COc1ccc(-c2cc(C(=O)NC(Cc3c[nH]c4ccccc34)C(=O)O)c(C)o2)cc1OC` (stereo unspecified), the inhibition was 53.8% (active).

Regarding `Cc1ccc(S(=O)(=O)N2CCN(C(=O)c3ccccc3-c3nc4ccccc4s3)CC2)c(C)c1`, the inhibition is -1.03% (inactive).

Take `COc1ccc2c(c1)N(C)/C(=C1/SC(=S)N(NC(C)=O)C1=O)S2`: the inhibition is 5.15% (inactive).

`O=c1c(-c2ccc3c(c2)OCCO3)c(C(F)(F)F)oc2cc(O)cc(O)c12`: the inhibition was 22.9% (inactive).

With `O=C(COc1ccc2c3c(c(=O)oc2c1)CCC3)NC1CCCCC1`, the inhibition was -4.24% (inactive).
